Compounds with a hit are over-represented: about 2.8% of the library has one in this group of screens.
Akt phos inh = blocks phosphorylation of Akt; Neuro2A IGF-stimulated pAkt S473 HTRF, 20 min; active compounds read low; 360,000 compounds, 0.32% hits; activity change, % for hits at 50 µM; AID 651550; in the data active means activity change below about -80%; inconclusive means mostly about -51% to -80%
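Neuro2A cells (4,500/well, DMEM with 0.5% FBS) were treated with compound at a single 50 µM final concentration, stimulated with 6 nM IGF for 20 min at 37 °C, and lysed. Phospho-Akt Ser473 was read by HTRF as 665/615 ratio ×10^4.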
RGS4 inh = blocks human RGS4-accelerated GTP hydrolysis; Transcreener GDP fluorescence polarization, RGS4-accelerated GTP hydrolysis; Potency, µM (highest dose often 114 µM), hits mostly inhibitors; 390,000 compounds, 0.039% hits; AID 504845; active means well fitted inhibition curve with a large enough effect; inconclusive means small, poorly fitted or top-dose-only effect; inactive means no such curve, though single readings can be large or run the other way; further: nearly all actives have a fitted effect of over 75% in size
Target sequence (P49798 whole entry, looked up): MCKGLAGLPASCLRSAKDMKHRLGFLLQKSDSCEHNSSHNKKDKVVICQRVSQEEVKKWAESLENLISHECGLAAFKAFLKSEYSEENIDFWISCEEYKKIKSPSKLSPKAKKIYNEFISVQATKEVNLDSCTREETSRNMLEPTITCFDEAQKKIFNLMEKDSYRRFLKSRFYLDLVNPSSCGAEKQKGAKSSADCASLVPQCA
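MLSMR compounds (23 nl, pin-transferred) preincubated 10 min at room temperature with a 500nM (2x) first reagent, then RGS4 at 900nM (2x) plus Transcreener GDP mix added; fluorescence polarization (620/688 nm) read before and after 90 min at 30 °C.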
PI4K2A inh = inhibitors of human PI4K2A. purified PI4K2A, ADP-Glo luminescence, 1 h; active compounds read low. activity change, negative = inhibition, % at 76.9 µM. 420,000 compounds, 0.13% hits. Q9BTU6; in the data active means activity change below about -50%; inconclusive means mostly about -30% to -49%
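In this quantitative HTS, ADP production by PI4K2A was quantified luminescently after 1 h at ambient temperature; 100 microM adenosine served as plate-quality control.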
D3 ag = agonists of human D3 dopamine receptor. D3R DiscoveRx beta-arrestin cells, luminescence, 90 min. P35462. 410,000 compounds, 0.58% hits. max activation, %. AID 652048; in the data active means max activation above about 30%
Target sequence (P35462 whole entry, looked up): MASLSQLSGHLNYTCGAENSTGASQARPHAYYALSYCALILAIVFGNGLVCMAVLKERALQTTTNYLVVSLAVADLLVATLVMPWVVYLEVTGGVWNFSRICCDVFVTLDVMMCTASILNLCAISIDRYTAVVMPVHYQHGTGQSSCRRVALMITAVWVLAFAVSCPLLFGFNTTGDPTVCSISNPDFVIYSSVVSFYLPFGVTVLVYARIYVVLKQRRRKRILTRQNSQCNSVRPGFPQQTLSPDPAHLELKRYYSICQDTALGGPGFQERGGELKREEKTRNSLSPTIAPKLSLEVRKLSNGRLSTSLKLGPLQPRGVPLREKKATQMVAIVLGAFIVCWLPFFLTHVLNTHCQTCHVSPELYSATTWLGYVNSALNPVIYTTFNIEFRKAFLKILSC
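Agonist-mode cell screen: cells plated at 1500/well and incubated overnight at 37 °C, then exposed to library compounds for 90 min at 37 °C. Detection reagent was added for 30–60 min at room temperature, and luminescence was read.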
LDHA inh = blocks human lactate dehydrogenase A; P00338; purified LDHA, NADH/diaphorase-resazurin fluorescence; active compounds read low; activity change, % (values are at about 110 or 230 µM); 480,000 compounds, 0.15% hits; AID 1347041; in the data active means activity change below about -30%; inconclusive means mostly about -25% to -30%
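Human LDH5 (2 nM) was incubated with 0.06 mM NADH and 0.2 mM pyruvate for 5 min at room temperature in Tris pH 7.4. Remaining NADH was coupled through diaphorase/resazurin, and resorufin fluorescence was read at 0 and 20 min.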
DRD3 antagonist = blocks the human D3 dopamine receptor; P35462; D3R cells, DiscoveRx beta-arrestin luminescence, antagonist mode; active compounds read low; max response, negative = inhibition, %; 360,000 compounds, 2.5% hits; AID 652054; in the data active means max response below about -50%; inconclusive means no clear call, values can overlap the other calls
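Cells expressing the human receptor were seeded at 1500 cells/well, incubated overnight at 37 degrees C in 5% CO2, then exposed to library compounds with dopamine controls for 90 minutes at 37 degrees C before luminescent detection.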
A number is an active result; n = inactive; u = inconclusive; x = no result given; ! = a repeat was not active; [ ] = remark or other dose.

SMILES	Akt phos inh	RGS4 inh	PI4K2A inh	D3 ag	LDHA inh	DRD3 antagonist
COc1cc(NC(=O)CCN2CCN(c3ccccc3OC)CC2)cc(OC)c1	n	x	n	n	n	-99
CNCCC=C1c2ccccc2C=Cc2ccccc21	n	n	n	n	n	-77
O=C(CCN1CCN(c2ccc([N+](=O)[O-])cc2)CC1)c1ccc(Cl)cc1	n	n	n	n	n	n
CCOc1ccc(OCCN(C)Cc2ccccc2)cc1	n	n	n	n	n	-83
CCOC(=O)C(NC(C)=O)C(O)c1ccc([N+](=O)[O-])cc1 (stereo not drawn)	n	n	n	n	n	n
O=C(c1ccc(OCc2cn3ccccc3n2)cc1)N1CCN(c2ccc(O)cc2)CC1	x	x	x	x	n	x
CC(C)C1=NN2C(=N)CC(=O)N=C2S1	n	n	n	n	n	-63
CC(C)(C)c1ccc(CNCCCC(=O)O)cc1	x	x	x	x	n	x
Brc1ccc(-c2noc(-c3cc(-c4ccco4)n[nH]3)n2)cc1	x	x	x	x	n	x
COC(=O)C1CCN(C(=O)COc2ccc(S(=O)(=O)N3CCOCC3)cc2Cl)CC1	n	n	n	63	n	n
COc1ccc(NC(=O)CSc2n[nH]c(N)n2)c([N+](=O)[O-])c1	x	n	n	n	n	-91.9
CC1CCN(CCCOc2ccc(Br)cc2Cl)CC1	n	n	n	n	n	-62.1
C/C=C/c1ccc(OCCCCOc2c(OC)cccc2OC)c(OC)c1	n	n	n	n	n	n
Cc1ccc(NC(=O)Cn2nc(C)c([N+](=O)[O-])c2C)cc1Cl	n	n	n	n	n	-55
N#Cc1ccc(S(=O)(=O)NCCc2ccc(-n3cccn3)cc2)cc1	x	x	x	x	n	x
Cc1ccc(NC(=O)COc2cccc(/C=C3\SC(=S)N(CCC(=O)O)C3=O)c2)cc1Cl	n	n[11.4 µM]	n	n	-36	n
Cn1c(N)c(C(=O)COC(=O)c2ccccc2C(=O)c2ccccc2)c(=O)n(C)c1=O	n	n	n	n	n	n
COc1cc(CN(C(=O)c2cc(NC(C)=O)cc(NC(C)=O)c2)C2CC2)ccc1OC(F)F	x	x	x	x	n	x
OCCNCCOc1ccccc1-c1ccccc1	n	n	n	n	n	-75.9
CC(CN1CCOCC1)OC(=O)c1ccccc1 (stereo not drawn)	n	n	n	n	n	n
CCN(Cc1nc2ccccc2c(=O)[nH]1)C(=O)CNC(=O)c1ccc(Cl)cc1	x	x	x	x	n	x
CCCCn1c(SCC(=O)Nc2cc(C)on2)nc2ccccc2c1=O	-105.5%	n	n	n	n	n
C/C(=N\NC(N)=O)c1cc(Cl)cc(Cl)c1O	n	n	n	n	n	-82
Cn1c(=O)[nH]c(=O)c2c1[nH]c(=S)n2CCCc1ccccc1	n	u	n	n	n	-53.7
COc1cc(F)cc(-c2ccc3c(c2)c(-c2cccs2)c(-c2cc(OC)cc(OC)c2)n3C)c1	n	n	n	n	n	n
SMILES	Akt phos inh	RGS4 inh	PI4K2A inh	D3 ag	LDHA inh	DRD3 antagonist
O=C(NC(C1CC1)C1CC1)c1ccc(Cl)cc1	x	x	x	x	n	x
CC(=O)Nc1ccc(NC(=O)COC(=O)Cc2cccc3ccccc23)cc1	x	x	x	x	n	x
Cn1c(CN2CCCC2)nc2cc(NC(=O)COc3ccccc3)ccc21	-106%	n	n	n	n	n
O=C1CCCC2=C1C(c1cccc(O)c1)c1c(nc(SCc3ccccc3F)[nH]c1=O)N2 (stereo not drawn)	x	x	x	x	n	x
COC(=O)C(C)N1C(=O)S/C(=C/c2cn(CC(N)=O)c3ccccc23)C1=O (stereo not drawn)	x	x	x	x	n	x
CCc1nnc(NS(=O)(=O)c2ccc(NC(=S)NC(=O)c3ccc(Br)cc3)cc2)s1	n	u	n	n	n	-65.4
CCC(=O)NCCCNC(=O)c1nc2ccccc2c(=O)[nH]1	x	x	x	x	n	x
O=C(O)c1ccc(S(=O)(=O)c2ccc3c(c2)C(=O)N(NC(=O)c2ccncc2)C3=O)cc1	n	n	n	n	n	-56.4
O=C1Nc2ccccc2N(O)N1c1cc(-c2ccccc2Cl)no1	-110%	n	n	n	n	n
COc1ccc(NC(=O)CN(C)CC(=O)N(C)C2(C#N)CCC(C)CC2)cc1 (stereo not drawn)	n	n	n	n	n	-50
CCOc1ccc(NC(=O)C(C)Oc2ccccc2Cl)c2cccnc12 (stereo not drawn)	x	x	x	x	n	x
NC(=O)c1ccc(COC(=O)C23CC4CC(CC(Cl)(C4)C2)C3)c([N+](=O)[O-])c1	x	x	x	x	n	x
O=c1[nH]c(-c2ccccn2)nc2ccccc12	n	n	u	n	n	-74.1
COc1ccc(C(=O)NC(=S)NNC(=O)c2ccccc2O)cc1	n	n	n	37.7	n	n
CCCCC(=O)Nc1ccc(NC(=O)c2ccccc2OC)cn1	-108%	n[11.4 µM]	n	n	n	n
Cc1ccc2nc(C)c(C(=O)N3CCN(S(=O)(=O)c4ccccc4)CC3)cc2c1	x	x	x	x	n	x
COc1ccc(NCc2nc3ccccc3n2CCOc2ccccc2)cc1	n	n	n	n	n	n
Cc1ccccc1NC1=C/C(=N\S(=O)(=O)c2cccs2)c2ccccc2C1=O	n	n	u	n	n	-112
CSC1=NS(=O)(=O)c2c(C)nn(C)c2S1	n	u	n	n	n	-69.1
CC(C)c1nc(OCC(=O)NCCc2ccccc2)c(C#N)c2c1CCCC2	x	x	x	x	n	x
O=C(/C=C/c1ccc(Br)cc1)NC(=S)Nc1ccc(S(=O)(=O)Nc2nccs2)cc1	n	n	n	n	n	-52.8
COc1ccc(CN2CCN(Cc3ccc(Br)cc3)CC2)c(OC)c1OC	n	n	n	n	-30	u
CCC(O)(CCN1CCCCC1)c1ccccc1 (stereo not drawn)	n	n	n	n	n	n
COc1ccc(C(CNC(=O)COc2ccc(Cl)c(C)c2)N2CCCCC2)cc1 (stereo not drawn)	n	n	n	n	n	-95
CCOc1cc(/C=C2\N=C(SCC)SC2=O)cc([N+](=O)[O-])c1OC(C)=O	n	n[11.4 µM]	n	n	n	-97
SMILES	Akt phos inh	RGS4 inh	PI4K2A inh	D3 ag	LDHA inh	DRD3 antagonist
CC(C)(C)NC(=S)N/N=C/c1c(Cl)cccc1Cl	n	n	n	n	n	n
CN1/C(=C\C=C2/SC(=S)N(CC(=O)O)C2=O)C(C)(C)c2ccccc21	n	n	n	n	n	-79
CCOC(=O)C1=C(C)OC(N)=C(C#N)C1c1ccc(O)c(OC)c1 (stereo not drawn)	n	n	n	n	n	-62.1
CCCN(CCC)CC(O)CN(c1ccc(OC)cc1)S(=O)(=O)c1ccc(C)cc1 (stereo not drawn)	x	x	x	x	n	x
NC(=O)c1cc(Cc2ccccc2)sc1NC(=O)c1cccs1	x	x	x	x	n	x
C(=C\c1ccccc1)/CN1CCN(C(c2ccccc2)c2nnnn2C2CCCCC2)CC1 (stereo not drawn)	n	x	n	n	n	-90.9
COc1ccccc1N1CCN(CC(=O)Nc2ccc(CN3CCCCC3)cc2)CC1	n	n	n	n	-46.1	-65.5
Cc1nnc(N2C(=O)C(=O)/C(=C(/O)c3ccccc3)C2c2ccc(C(C)C)cc2)s1 (stereo not drawn)	x	x	x	x	n	x
CC(OCC(O)CN(C)CCOc1ccccc1)c1ccc(Cl)cc1 (stereo not drawn)	n	n	n	n	n	-69
COc1ccc(Br)cc1CSc1nnc(C2CC2)n1C1CC1	x	x	x	x	n	x
